Compound activity from PubChem.
Shown are actives, neighbours in structure and some others; about 5% of the full set was active somewhere.
USP7 block – inhibitors of human USP7 deubiquitinase; inhibition, % at 20 µM; AID 1645854, 2021; Ubiquitin carboxyl-terminal hydrolase 7 (Homo sapiens), Q93009; 47,000 tested, 0.3% active; purified USP7, Ub-rhodamine cleavage fluorescence
USP8 block – inhibitors of human USP8 deubiquitinase; Ubiquitin carboxyl-terminal hydrolase 8 (Homo sapiens), P40818; purified USP8, Ub-rhodamine cleavage fluorescence, 30 min; inhibition, % at 20 µM; 47,000 tested, 4.2% active
UCHL1 inh – inhibitors of human UCHL1 deubiquitinase; Ubiquitin carboxyl-terminal hydrolase isozyme L1 (Homo sapiens), P09936; purified UCHL1, Ub-rhodamine cleavage fluorescence; inhibition, % at 20 µM; 47,000 tested, 0.2% active
USP10 inh – inhibitors of human USP10 deubiquitinase; Ubiquitin carboxyl-terminal hydrolase 10 (Homo sapiens), Q14694; purified USP10, Ub-rhodamine fluorescence, 60 min; inhibition, % at 20 µM; 47,000 tested, 1.1% active; AID 1645856, 2021
Target sequence (Q14694 whole entry, looked up): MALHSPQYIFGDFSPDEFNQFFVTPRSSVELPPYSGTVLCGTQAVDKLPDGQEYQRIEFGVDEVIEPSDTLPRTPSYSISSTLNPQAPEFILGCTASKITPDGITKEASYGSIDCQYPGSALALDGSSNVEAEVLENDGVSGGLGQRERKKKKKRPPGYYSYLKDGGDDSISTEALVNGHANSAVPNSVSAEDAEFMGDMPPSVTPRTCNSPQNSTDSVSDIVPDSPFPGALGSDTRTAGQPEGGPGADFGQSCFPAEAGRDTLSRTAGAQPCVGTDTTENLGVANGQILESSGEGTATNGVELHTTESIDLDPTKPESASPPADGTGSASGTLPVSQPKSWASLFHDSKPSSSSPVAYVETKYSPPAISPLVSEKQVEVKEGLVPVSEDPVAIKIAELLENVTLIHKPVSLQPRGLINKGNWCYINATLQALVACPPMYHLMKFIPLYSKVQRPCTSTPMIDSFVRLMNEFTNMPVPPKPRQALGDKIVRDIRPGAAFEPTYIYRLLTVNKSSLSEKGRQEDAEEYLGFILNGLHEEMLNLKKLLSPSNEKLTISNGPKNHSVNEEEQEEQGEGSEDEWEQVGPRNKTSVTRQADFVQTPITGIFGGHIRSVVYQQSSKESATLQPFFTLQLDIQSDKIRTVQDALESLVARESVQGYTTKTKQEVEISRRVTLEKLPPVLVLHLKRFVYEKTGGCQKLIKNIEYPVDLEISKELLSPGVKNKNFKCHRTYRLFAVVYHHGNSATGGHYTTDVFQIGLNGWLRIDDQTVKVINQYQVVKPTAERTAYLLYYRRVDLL
Active calls of the source: *. No stated cut-off is given here; in the data, active means inhibition above about 30%; inactive means the rest.

SMILES | USP7 block | USP8 block | UCHL1 inh | USP10 inh
CC(C)C[C@H](NC(=O)Cn1c(=O)[nH]c2ccccc2c1=O)C(=O)N[C@@H](Cc1ccccc1)C(=O)O | 3 | -81 | 0 | -7
O=c1oc2ccccc2cc1-c1nc(-c2ccc(Oc3ccccc3)cc2)cs1 | 70* | 53* | 9 | 0
Cc1cc(N2CCN(c3ncccn3)CC2)nc2ccc(NC(=O)c3ccncc3)cc12 | -2 | 19 | 0 | -2
CC(C)N1C(=O)CO[C@H]2CN(c3ncccn3)C[C@H]21 | 1 | -16 | 0 | 2
O=C1CC(C(=O)Nc2ccccc2F)n2c(nc3ccccc32)N1 (centres undefined) | 13 | 39* | 3 | 20
CCc1ccc(C(=O)N2CCC(Oc3ccc(C(=O)N(C)C)cn3)CC2)cc1 | -6 | 0 | -1 | 0
Cc1nnsc1C(=O)N1CCN(c2ccc([N+](=O)[O-])cc2-n2c(C)ccc2C)CC1 | 7 | -74 | 0 | 13
COc1ccc(C(=O)c2nnn(-c3ccc(OC(F)(F)F)cc3)c2C)cc1 | 9 | 33* | 3 | 10
COc1cc(C2CCN(C(=O)c3ccccc3)CC2)on1 | -1 | 32* | 0 | 2
COc1cccc(-n2cnc3cc(C(=O)NCc4ccncc4)ccc3c2=O)c1 | 0 | 58* | 0 | 1
O=c1cc(CN2CCN(Cc3ccccc3)CC2)c2cc3c(cc2o1)CCC3 | -2 | -9 | -1 | -1
Cc1nc(C2CN(Cc3nc4ccccc4n3C)CCO2)cc(=O)[nH]1 (centres undefined) | 5 | 31* | 0 | 3
Clc1ccc2ncc(-c3nnnn3-c3ccc4ccccc4c3)c(-c3ccccc3)c2c1 | -20 | 9 | 5 | 4
CCn1c(=O)n(CC(=O)c2ccc(F)cc2F)c2c(C(N)=O)nc(-c3ccco3)nc21 | 25 | 48* | 13 | 7
CCc1ccc(NC(=O)Cc2nnc3cc(-c4nc(C)no4)ccn23)cc1 | 44* | 84* | 1 | 56*
O=c1oc2c3c(c(Cl)cc2c2c1CCCC2)OCN(CCc1ccc(F)cc1)C3 | 3 | 41* | -4 | -3
NS(=O)(=O)c1ccc(CCNC(=O)COC(=O)c2cc(-c3ccc(Cl)cc3)nc3ccccc23)cc1 | 6 | 66* | 5 | -4
O=C(c1cc([N+](=O)[O-])ccc1Cl)N1CCCCC1CO (centres undefined) | -39 | 2 | -1 | 0
COc1ccc2nc(C(=O)N3CCN(C4CCCCC4)CC3)cn2n1 | 0 | -2 | -2 | -4
CC1CCCCN1c1nc(F)c2c(c1F)S(=O)(=O)CCN2Cc1ccccc1 (centres undefined) | -3 | 89* | 5 | -4
CC(C)(C)c1nn(-c2ccc(Cl)cc2)c2[nH]c(=O)c(CNCc3ccco3)cc12 | -63 | 66* | 5 | 7
Cc1ccc2c(c1)c(=O)c(C(=O)c1ccccc1)cn2CC(=O)Nc1ccc(C)c(Cl)c1 | 18 | 59* | 5 | 15
Cn1c(=O)c(C(=O)Nc2ccc(Br)cc2)nc2ccccc21 | -13 | 77* | 26 | 8
COc1cc(C2CC(=O)C3=C(C2)Nc2ccccc2N(C(=O)c2ccccc2)C3c2ccc(C)cc2)cc(OC)c1OC (centres undefined) | 14 | -8 | 8 | 7
N#Cc1cccc(NC(=O)Cn2cccc(-c3nc(-c4ccccc4)no3)c2=O)c1 | -22 | 23 | -29 | -5
SMILES | USP7 block | USP8 block | UCHL1 inh | USP10 inh
COc1ccc(OC)c2c(C)cc(N3CC(C)CC(C)C3)nc12 (centres undefined) | -33 | 98* | 22 | 15
Cc1ccccc1C(=O)Nc1ccc(Cc2ccc(NC(=O)c3ccccc3C)c(O)c2)cc1O | 4 | 43* | 0 | 2
O=C(CCc1nc2sc3c(c2c(=O)[nH]1)CCCCC3)NCc1ccc2c(c1)OCO2 | -8 | -4 | -4 | -1
O=C(COc1ccc2c3c(c(=O)oc2c1)CCC3)Nc1ccccc1N1CCOCC1 | -1 | 0 | -1 | 0
Clc1cccc(-n2cc(-c3ccccc3)c3c(NCc4ccco4)ncnc32)c1 | 3 | 4 | 2 | -6
CCOC(=O)C1=C(C)Oc2ncn3nc(-c4ccccn4)nc3c2C1c1ccco1 (centres undefined) | 3 | 18 | 0 | -1
COc1ccc(C)cc1NC(=O)Cc1csc(NC(=O)c2ccc(=O)[nH]c2)n1 | -44 | 82* | -29 | -3
O=C(NCc1ccccc1)C1Cn2ccnc2C2(CCN(C(=O)c3ccccc3)CC2)O1 (centres undefined) | 0 | -24 | -1 | 1
CN1C(=O)COc2cc(-c3noc(C(=O)NCc4ccc(F)cc4)n3)ccc21 | 9 | 41* | 4 | 55*
COc1ccc(S(=O)(=O)Nc2ccc3nn(C)cc3c2)cc1 | -6 | 77* | -5 | -4
Cc1cccc(OCCn2c(CCNC(=O)C3CCCCC3)nc3ccccc32)c1 | -6 | 48* | 0 | 32*
COc1ccc(-c2nccn3cc(C(=O)NCc4nc5ccccc5n4C)nc23)cc1 | -19 | 36* | -18 | -9
Cc1cc(C(=O)C(=O)Nc2nnc(-c3cccnc3)s2)c(C)n1-c1ccccc1F | -9 | 37* | 12 | -6
COc1cc(-c2nc3c(c(=O)c4ccccc4n3C)c(=O)n2Cc2ccco2)cc(OC)c1OC | 3 | 29 | 3 | 0
Cc1nc2cc(C#N)nn2c2c1CCN2Cc1ccco1 | -24 | -16 | -1 | -6
COc1ccc(CCN2C(=O)CCC2(C)C(=O)NCc2ccccc2)cc1OC (centres undefined) | 3 | 11 | 3 | -2
O=S(=O)(NCc1ccc(F)cc1)c1ccc(-c2cc(C(F)(F)F)on2)s1 | 13 | 13 | 2 | 5
CCOC(=O)N1CCN(C(=O)c2cc(-c3ccccn3)nc3ccccc23)CC1 | 1 | 1 | -1 | -1
COc1ccc(-c2nc3[nH]c(=O)cc(NC(=O)Cc4ccccc4)n3n2)cc1 | 10 | 60* | 1 | 0
COC(=O)C1=CC(OC)=C(Cl)C(=O)C12OC(=O)c1c(O)cc(C)cc1O2 (centres undefined) | -92 | -4 | 33* | 2
Cc1cnc(C2CCN(C(=O)c3cc(C4CCCCC4)no3)C2)[nH]1 (centres undefined) | 1 | -27 | -1 | 0
COc1ccc(NC(=O)Cc2cc(OC)c(OC)c(OC)c2)cc1S(=O)(=O)Nc1ccc(Br)cc1 | 2 | -10 | 6 | 3
Cc1cc(C)n2ncc(C(=O)N3CCCCC3)c2n1 | -1 | 1 | -2 | 0
Cc1ccc(NC(=O)Cc2nnc3c(-c4nc(C5CC5)no4)cccn23)cc1 | 58* | 97* | 59* | 48*
O=C(COc1ccccc1-c1nnc(-c2ccccc2)o1)NCc1ccccc1Cl | 3 | -47 | 0 | 1
SMILES | USP7 block | USP8 block | UCHL1 inh | USP10 inh
COc1ccc(C)cc1NC(=O)CN1C(=O)C2CCCC2=Nc2ccccc21 (centres undefined) | 8 | 42* | 3 | 25
CN(Cc1ccccc1)C(=O)CN1CCC2(CCC1=O)NC(=O)c1ccccc1N2 (centres undefined) | 8 | 15 | 2 | 1
O=C(CN1C(=O)c2ccccc2C1=O)Nc1nc(-c2ccc(Br)cc2)cs1 | 9 | 7 | 1 | 21
O=C1CC(c2ccco2)Cc2nc(N3CCc4ccccc4C3)ncc21 (centres undefined) | 0 | 3 | 5 | 6
Cc1ccc(Nc2nc3c(S(=O)(=O)c4ccccc4)nnn3c3ccccc23)c(C)c1 | 17 | 70* | -1 | 11
COc1ccc(OC)c(NC(=O)Cn2c(=O)n(C3CCCCC3)c(=O)c3ccccc32)c1 | -3 | 18 | -3 | 43*
COc1cccc(NC(=O)CN2C(=O)C3CCCC3=Nc3ccccc32)c1 (centres undefined) | 4 | 7 | 5 | 6
